Measured values: PubChem BioAssay AID1117319 (Southern Research Institute, 2015)
Several values for one entry are separate records, joined by “and”; a condition that tells them apart may be missing. Identical values can stand only once. The whole screen tested about 260,000 compounds, of which about 1,500 (0.58%) were called active. Another 5% or so got no clear call; they are omitted. These entries were drawn from the full list. Results with a measured potency or affinity are listed apart. Values without a mark were called inactive.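 Rule for the calls: active = inhibition above a set limit at one or more doses, reproduced on every date tested; inconclusive = results disagree between test dates, or hit never tested in dose response; inactive = the rest.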

What follows are molecules tested against Virion infectivity factor (Human immunodeficiency virus type 1 group M subtype B (isolate BH10)) + Virion infectivity factor (Human immunodeficiency virus type 1 group M subtype B (isolate BRU/LAI)) + Virion infectivity factor (Human immunodeficiency virus type 1 group M subtype B (isolate PCV12)) + Virion infectivity factor (Human immunodeficiency virus type 1 group M subtype B (isolate HXB2)) + DNA dC->dU-editing enzyme APOBEC-3G (Homo sapiens) (UniProt P69720+P69721+P69722+P69723+Q9HC16) (assay: HIV-1 Vif–A3G interaction blockers – biochemical, TR-FRET, GST-Vif 1-94, biotin-A3G peptide, dose response retest, primary screen (AID 1117319;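 note: Vif residues 1-94 fused to GST binding biotinylated APOBEC3G peptide 110-148; 0% = full assay without inhibitor and 100% = GST in place of GST-Vif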)). Conditions: TR-FRET GST-Vif / biotin-A3G peptide binding; stronger effect = higher value.

SMILES	inhibition
O=C(OCC(=O)N1CCCC1)c1c2c(nc3ccccc13)CCCCC2	-4.27%
C[C@@H]1ON(C)[C@H]2C[C@H]3c4[nH]c5ccccc5c4CCN3C[C@@H]12	-1.4%
NNC(=O)C1C(O)CCC2CN3CCc4c([nH]c5ccccc45)C3CC21 (stereo not given)	-9.7%
Cc1ccnc(NS(=O)(=O)c2cc([N+](=O)[O-])ccc2C)c1	-2.19%
Brc1cccc(-c2nnco2)c1	-2.5%
Cc1ccc(C2=N/C(=C\c3ccc(F)cc3)C(=O)N2)cc1	-3.34%
COc1ccc(/C=C2\N=C(c3ccccc3Cl)NC2=O)cc1	3.99%
O=c1/c(=C/c2ccco2)sc2n1CN(c1cccc(Br)c1)CN=2	32.9%
O=C(CCc1nc2ccccc2c(=O)[nH]1)OCc1ccc(-c2ccccc2)cc1	-13.5%
CCc1ccc2c(c1)C(=O)CCC2	-0.54%
O=C(CN1CCCCC1)NCCNC(=O)CN1CCCCC1	-5.6%
Cc1ccc2c(c1)c1c3n2CCN(C(=O)CN2CCN(C)CC2)C3CCC1 (stereo not given)	-1.2%
Cc1ccc2c(c1)c1c3n2CCN(C(=O)C2CC2)C3CCC1 (stereo not given)	14.1%
COC(=O)c1ccc2c(c1)SC1=C(CCCC1=O)N2	20.1%
CNCc1ccccc1OCc1ccc(F)cc1	-4.9%
CCC(C)[C@@H](C(=O)Nc1ccc(OC)c(OC)c1)N1Cc2ccccc2C1=O (stereo not given in full)	3.88%
CC(C(=O)Nc1ccc2c(c1)OCCO2)N1Cc2ccccc2C1=O (stereo not given)	7.84%
N#C/C(C(N)=O)=C1/CCc2ccccc2N1	-2.65%
N#CC(C(N)=O)=C1CCC2(CC1)OCCCCO2	3.27%
C[C@@H]1CCCCO[C@H](CN(C)Cc2ccc(C(F)(F)F)cc2)[C@@H](C)CN([C@H](C)CO)C(=O)c2cc(NS(=O)(=O)c3cn(C)cn3)ccc2O1	-0.57%

SMILES	inhibition
Cc1noc(C)c1S(=O)(=O)Nc1ccc2c(c1)C(=O)N([C@@H](C)CO)C[C@@H](C)[C@@H](CN(C)CC1CCCCC1)OCCCC[C@@H](C)O2	2.32%
CCOC(=O)c1c(C)nc(C)c(C(=O)OCC)c1-c1cccc(N)c1	-1.65%
CC(C)n1c(SCC(=O)Nc2nc3ccccc3s2)nc2c1c(=O)n(C)c(=O)n2C	10.6%
NS(=O)(=O)c1cc(Br)c2c(c1)S(=O)(=O)NCN2	-0.53%
CCOC(=O)N1CCC(N(CCN(C)C)C(=S)Nc2cccc(Cl)c2C)CC1	-1.98%
Cc1ccc(N2NC(=O)/C(=C/c3ccc(-c4ccc(Cl)c(C(=O)O)c4)o3)C2=O)cc1	0.99%
O=C1NN(c2ccccc2)C(=O)/C1=C/c1ccc(-c2ccc(Cl)c(C(=O)O)c2)o1	-2.97%
CCOc1ccc2[nH]c(=O)c(CN(CCO)C(=O)c3ccc(OC)c(OC)c3)cc2c1	-0.38%
CCN(C(=O)COC(=O)c1cnc(C)cn1)c1c(N)n(Cc2ccccc2)c(=O)[nH]c1=O	2.12%
COc1c(O)cc2oc(-c3ccc(O)cc3)cc(=O)c2c1O	19.4%
O=c1cc(-c2ccc(O)c(O)c2)oc2cc(O)cc(O)c12	15.6%
O=c1cc(-c2ccc(O)cc2)oc2cc(O[C@@H]3O[C@H](CO)[C@@H](O)[C@H](O)[C@H]3O[C@@H]3OC[C@](O)(CO)[C@H]3O)cc(O)c12	6.15%
O=c1cc(-c2ccc(O)c(O)c2)oc2ccc3ccccc3c12	10.7%
COc1ccc(CNC(=O)CCC(=O)N2CCN(S(=O)(=O)c3cc([N+](=O)[O-])ccc3C)CC2)cc1	-6.42%
CN(C)c1ncc(/C=C2/C(=O)NC(=S)N(C3CCCCC3)C2=O)cn1	1.75%
CCOc1ccc(CCNS(=O)(=O)c2ccc3c(c2)oc(=O)n3C)cc1OCC	13.6%
c1ccc(CN2CCc3[nH]c4ccccc4c3C2)cc1	-5.69%
CC(C)CC(=O)N1CCN(C(=O)c2cccc(F)c2)CC1	-7.36%
COc1ccc(OCC(O)CN(C)C(=O)/C=C/c2cccc([N+](=O)[O-])c2)cc1 (stereo not given)	-4.1%
COc1ccc(/C=C/c2nc3sc4c(c3c(=O)o2)CCC4)cc1	-1.87%

SMILES	inhibition
O=c1oc(/C=C/c2ccccc2)nc2sc3c(c12)CCC3	70.5%
CCc1ccccc1OCC(=O)OCC(=O)N1CC(=O)Nc2ccccc21	-5.84%
CS(=O)(=O)N(CC(=O)NCc1ccc2c(c1)OCO2)C1CCCCC1	-13.6%
CCN(CC)c1ccc(/C=N/N2C(=O)c3ccccc3C2=O)c(O)c1	19.7%
Oc1ccccc1C=NN1CCCCCC1	-3.73%
COc1cccc(/C=N/N2CCOCC2)c1O	2.44%
O=C1c2ccccc2C(=O)N1/N=C/c1ccc(O)c(O)c1	29.1%
Oc1cccc(/C=N/N2CCCCC2)c1O	-5.32%
CCN(CC)c1ccc(/C=N/N2CCOCC2)c(O)c1	-1.22%
CCC(=O)C1CCCN(C(=O)CCc2nnc(C3(c4ccc(Cl)cc4)CCC3)o2)C1 (stereo not given)	8.39%
CCC(C)(C(=O)NC1CCCC1)N(C(=O)c1ccccn1)c1ccc(C)cc1 (stereo not given)	5.82%
CC(=O)Nc1cccc(C(=O)OCC(=O)NNC(=O)c2cccs2)c1	-1.93%
Cc1ccc(C2(C)NC(=O)N(CC(=O)Nc3nc(-c4ccccn4)cs3)C2=O)cc1 (stereo not given)	0.48%
COc1ccccc1OCC(=O)NCC(C)NC(=O)COc1ccccc1OC (stereo not given)	5.26%
COc1ccc(-c2cn(-c3ccc(C)cc3)c(=O)n2CC(=O)Nc2cccc(F)c2)cc1	7.83%
CCOc1cccc2sc(N(CCCN(C)C)C(=O)Cc3ccccc3)nc12	3.08%
CCc1c(C)sc(NC(=O)OC)c1C(=O)N1CCOCC1	-5.04%
CCc1c(C)sc(NC(=O)OC)c1C(N)=O	-10.3%
OC(COCc1ccccc1)CN1CCCC1 (stereo not given)	1.73%
COc1ccc2oc(C(=O)c3ccccc3)c(NC(=O)CN3CCN(C)CC3)c2c1	1.78% and 5.75%
